Source: the OligoGym collection

Molecular target: CYP4A22
Assay: pooled miR-30 sensor sort-seq; sequence = guide strand
Details: shRNA
Note: reference of the scale not given here.

Row | Sequence | sensor-assay potency score (higher = more potent)
1 | TTGGGTTGTGGTGAAGGCCATA | -1
2 | TTGGATCACTTGGTCTGTGTGC | -0.603
3 | TATGCAGGTAGAGCTGAGCTGC | -1.03
4 | TGAGCTCTCTTCCAATGCCTGG | -1.4
5 | TTGATCTTCTCCAGCTCCCCCT | -0.672
6 | TTCATGGCAAATTGTTTCCCGA | -0.959
7 | AATAAGGACAGGCACTTGGGAA | -1.26
8 | TTTCAACACAAGTCGTGCCATG | -0.809
9 | TTGGGAATGTCTTCACCCGTTC | -0.893
10 | TTCCTGAATCCGTTGTAGCTCC | -0.657
11 | TTTGGATTTCAACACAAGTCGT | -1.17
12 | TTCTGTAGTTGAGCCTTCCTCA | 0.294

Molecular target: CYP4V2
Assay: as above
Details: shRNA

Row | Sequence | sensor-assay potency score (higher = more potent)
13 | TAACACATTCCAGATACCGAAG | -1.38
14 | TTCTTCAGGTCTTCTACTGTAG | -0.329
15 | TTCAACTTGATCCAGATGCCAT | -0.613
16 | TCATTCTATAAACTGCACGGAC | -0.644
17 | TTCTAGACCAAGCTCTTCTCTT | -0.575
18 | TTTTGACCTATACAGTTCCTGG | -1.19
19 | TTCTGGTTGGATTCTATCCAAA | -1.62
20 | TCAACTGTCCTTCTAGACCAAG | -1.36
21 | TTCTTCTCGAATATCTTCATGA | -0.54
22 | TTAGAACTCTGTAACCTGCCAC | 0.681
23 | ATATCTTCATGACTTAGCCTGT | -0.479

Molecular target: CYSLTR1
Assay: as above
Details: shRNA

Row | Sequence | sensor-assay potency score (higher = more potent)
24 | TAAATTAATCATGTATACTTGG | -0.15
25 | TTTTAGTTTGATTGTCTTGTGG | -0.438
26 | TTTCTGAATGTAGACAGCCTTT | -1.15
27 | TGACACATAATGCAAGACCAAA | -1.62
28 | ATACCTACACACACAAACCTGG | -0.207
29 | TTTAGTTTGATTGTCTTGTGGG | 0.715
30 | TTGACATACAAAGCATAGGTGC | -0.753
31 | TAGAGGTTGACATACAAAGCAT | -0.639
32 | TTAGTTTGATTGTCTTGTGGGG | 0.0611
33 | TAGAAATGGAGAACTGGTCAAA | -0.616
34 | TTTGTGAACATAATAGACCACA | -0.314

Molecular target: CYTH1
Assay: as above
Details: shRNA

Row | Sequence | sensor-assay potency score (higher = more potent)
35 | TACTTCTGCTATCTCATCCTTC | 0.117
36 | TAGGAAACACTTGAGAACCAGG | -0.778
37 | TAACTTGGTCTTTATTGTCGGG | -0.54
38 | TTGGTCTTTATTGTCGGGGATA | -1.5
39 | TTGCACTGACAATATCGCTGGG | 0.116
40 | TCGTTCTCTATTAAGAACTGGA | -0.271
